Source: PubChem BioAssay AID1347426 (Functional Genomics Laboratory (NCATS/FGL), 2020)
In all, about 31,000 sequences went through this assay and about 1,400 (4.5%) were called active.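 The calls were made as follows: active = median seed-adjusted z-score above 1 or below -1; inactive = the rest.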 Only a selection was taken, and actives are over-represented in it overall.

Experiment: Novel Modifiers of Survival Motor Neuron (SMN) Protein: Gene Identification via Genome-wide siRNA Screen;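 also: luminescence tracks full-length SMN protein made from the SMN2 reporter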
Conditions: HEK293T SMN2-luciferase reporter, siRNA knockdown, 72 h; actives lie on both sides
Outline: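 Each of three siRNAs per gene is reverse-transfected (1 pmol) into reporter HEK293T cells whose luciferase output tracks SMN protein level. After 72 h culture, ONE-Glo luminescence is control-normalized, log10-transformed and MAD-standardized; Common Seed Analysis deprioritizes seed-driven hits.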

Sequence | median seed-adjusted z-score
CUAUGACCCUUACCCGUAUTT against FMOD | -1.32 (active)
GCGAGGGCCUUUUUGAGUATT against CRYAA | -1.03 (active)
GUCCAAAUACAGUCUCUUATT against MAP3K14 | -0.0609 (inactive)
GCUAUUUCCAGCGAAUAUATT against CNOT1 | 1.2 (active)
GCCUCAGAGUUCACGGACATT against ROBO4 | -0.431 (inactive)
CAACGGUAAUUAUCAGUCATT against FABP7 | 0.562 (inactive)
GCUUCGAAUGGAUCUAGAATT against MYH8 | 0.0648 (inactive)
GUACCUUUUCCAAACCAAATT against SETD8 | -1.52 (active)
GAAAUACUGCGGUAUAAAATT against SYTL2 | 0.211 (inactive)
GGAGGAAUCUCGAAUGCGATT against CNOT1 | 1.2 (active)
GCAAGCGAGUCAACACCAATT against DRD2 | -0.0273 (inactive)
AAACAUUAUUUACCAUUCATT against ZNF439 | -0.26 (inactive)
CAAGAACUACAGAUUCGUATT against PPP1R13B | 0.0943 (inactive)
CAUUCUAUGGGAUACCCUATT against SYT4 | -0.354 (inactive)
CCACGUUCACCAAGAUCUUTT against RBM38 | 0.0358 (inactive)
GGGAGAUUCUCCAACUAAATT against SR140 | 1.16 (active)
CUGUGAUUGUAGUAGAUCATT against SLC19A3 | -0.0232 (inactive)
GGAUGACAGUCUCAUUGCATT against GON4L | 0.116 (inactive)
CUACGUCUCGGGUCCAGAUTT against HOXA11 | -0.222 (inactive)
GGCUCAUUGAGACGACUGATT against RCADH5 | -0.158 (inactive)
CCUCGAGGAGAUUAACAAATT against NPEPL1 | 1.12 (active)

Sequence | median seed-adjusted z-score
GCGAGUGUCUUGAAGUAUATT against PLAA | -0.192 (inactive)
ACAUCAACGUGGAACGAGATT against EIF4A1 | -1.05 (active)
CUCCCAUGAUGGCAUCUUATT against HSPB2 | 0.247 (inactive)
GAACUCCAGAGAUCAAUAATT against IL7R | 0 (inactive)
GGUCCAUCCAAAUUGUGGATT against CYP21A2 | -0.26 (inactive)
AGAAGAUCAUAGGCAGCAATT against KLK8 | 0.736 (inactive)
GGCUCUUCAAGGCUAUGAATT against ANXA6 | -1.01 (active)
GCGAUGAUGUGGAACCUUATT against TBC1D9 | -0.0473 (inactive)
GGAUUAACAUAUGAUGACATT against ADAM18 | -0.913 (inactive)
GGCUUAACCUGGUGAUAAATT against GLUD1 | 0.156 (inactive)
CCACCAAAGUUCACCCUGATT against LMNA | -0.409 (inactive)
CAAUGGAACUUUAGAUUAUTT against PCDHA11 | 0.582 (inactive)
GCUUCUAUUUAGUCACGAATT against AKAP9 | -1.22 (active)
GAGAAAAUCUAUAUCCGGATT against NR2C2 | -0.498 (inactive)
GCAGAAUACUUCUAUGAAUTT against WIF1 | -0.521 (inactive)
GGACAGCUACGUGAAGAUUTT against PAK6 | -0.57 (inactive)
GGUUCUGCUUUAUUACCUUTT against HNRNPD | 0.504 (inactive)
GCCUAUCAGGAUCCCAGCATT against RIN1 | -0.0694 (inactive)
GUACUGGAGUGAUGAGUUUTT against PARP12 | -0.287 (inactive)
GGAGGUCACUUGUGAAUCATT against GLS2 | -0.793 (inactive)
AAAUCGAUCAGAUCAACAATT against CDC2L1 | -1.14 (active)

Sequence | median seed-adjusted z-score
CCCAAUCAAGUGUUACAAATT against JMJD1C | 0.0338 (inactive)
CGAGUGCACUGCUGCCUAUTT against 5-Sep | -0.0749 (inactive)
GCUUUCUACAAGUAUAAGATT against ERO1LB | 0.565 (inactive)
GGAUCUGGUUCAACUUGGATT against FUT3 | 0.11 (inactive)
ACAUCGAGUCAGAUCUUCATT against SLC11A1 | -0.516 (inactive)
CAUGCACGGAGAGCCCAAATT against RPUSD3 | 0.303 (inactive)
GAAUAUUGCAAUAGACUUATT against ZNF678 | 0.172 (inactive)
CAACCAGAAUUACUGCUAUTT against PCDH10 | -0.488 (inactive)
GGAUUAAGCCCUUCGAAGATT against SOCS5 | 0.312 (inactive)
CCACUUACCCUCAAAGAAATT against SLC4A5 | 1.3 (active)
CGAAGUGAGUGAUAACAGUTT against RNF157 | 0.0197 (inactive)
CAAGAUAUAUAUACGCCUATT against NPY1R | 0.76 (inactive)
GAUAGGAUGUGACAAUGAATT against ING2 | 0.126 (inactive)
GCAGGUCAAAUUUCCAUAATT against ZNF175 | -0.0194 (inactive)
CACAAGAUAUCAGGAGAAATT against FCRL2 | -0.294 (inactive)
GUGUCUCCAUAGUACGAGATT against ELP3 | 0.321 (inactive)
GACCUGCCGUGAUAUCGUUTT against PSMA3 | -0.81 (inactive)
CAGACUGAAGGGUUCCGAATT against MLH3 | 0.228 (inactive)
AGGUCUCAGAUGAAGCGGUTT against PPM1B | 0 (inactive)
CAGUCUGCCGAAGAAGUAATT against CDC2L1 | -1.14 (active)
GAAUUACAGUGACAGUUCATT against AP3M1 | 0 (inactive)

Sequence | median seed-adjusted z-score
GACCCAGCCGAAUACAACATT against NDUFB4 | -0.697 (inactive)
CCACCUUACUUUCCUGAAUTT against TMEM171 | 0.278 (inactive)
CCAGUGAUGUAAGUUCUUATT against GCG | -1.18 (active)
GCCUGUGAAUGUCCGAGAATT against AARSD1 | -0.156 (inactive)
CCUCUAGAAGGAUCUAAUATT against MMP19 | 0.43 (inactive)
CAAUCAGCAGAGUUACAUUTT against CPEB3 | 0.086 (inactive)
GCCUCACGUUUGUCAGUAUTT against WNK3 | -0.466 (inactive)
GAACUUCACAAGUUCCUCATT against RAB31 | 0.41 (inactive)
CCUCGACAGUGAAUGCAAATT against ABCF3 | 0.0759 (inactive)
GGCUGAAAACGGAGCACAATT against PCDHB16 | -0.523 (inactive)
GCAACAGCUCAAAAACGAATT against UAP1 | 0.0411 (inactive)
CGAUGACUCAGAAAAGCGATT against ARHGEF10 | 0.22 (inactive)
CUGAUGAUCUACUCAUAUATT against TEKT1 | 0.222 (inactive)
CCAAUACAGUGGAACCUAUTT against ATXN1 | -0.024 (inactive)
GGAUAAUAAGGAUCUAUUUTT against CPNE3 | 0.109 (inactive)
GAUCCUAUCUUACUAACCATT against IL7R | 0 (inactive)
AAAUCCCUUUGACACCUUUTT against DNAJB1 | 0.466 (inactive)
CUCCUAAAGUGCAUCGCAATT against GUF1 | 0.119 (inactive)
UCAUCUUAAAGGACCGAUATT against SEC11B | 1.04 (active)
